# Measured values reported in paper PMC4336329 (PLoS ONE, 2015).
# Out of some 310,000 compounds screened, about 2,200 (0.71%) showed an effect of 50% or more. The effect is printed as a negative number. The full list was thinned out, with strong results kept by preference.
# Molecular target: human ether-à-go-go-related gene (hERG) potassium channel (human, UniProt Q12809)
# Assay: primary screen, population patch clamp on CHO cells stably expressing hERG; higher = less effect of the substance
# Protocol: Briefly, Chinese hamster ovary (CHO) cells stably expressing the hERG channel were dislodged from tissue culture flasks and dispensed into PPC plates. […] During the recording, background leak currents were estimated by a 100 ms step to -80 mV from an initial holding potential of -70 mV and subtracted from the subsequent current measurement. The campaign was conducted in two phases using slight differences in recording protocol. In the first phase, the initial voltage pulse used a 100 ms step to -30 mV from a holding potential of -70 mV, a 2 s conditioning step to +25 mV, and a 2 s test step to -30 mV. During the second phase of the screen, the potential during the conditioning step was raised to +45 mV. In both phases of the campaign, a secondary voltage pulse was applied using the same parameters as the second phase initial pulse. The initial and secondary pulses were applied in the absence of compound, and upon application of 1 μM and 10 μM test concentrations. Small molecule effects on hERG current density were quantified by […].
# Sequence of human ether-à-go-go-related gene (hERG) potassium channel (Q12809 whole entry, looked up): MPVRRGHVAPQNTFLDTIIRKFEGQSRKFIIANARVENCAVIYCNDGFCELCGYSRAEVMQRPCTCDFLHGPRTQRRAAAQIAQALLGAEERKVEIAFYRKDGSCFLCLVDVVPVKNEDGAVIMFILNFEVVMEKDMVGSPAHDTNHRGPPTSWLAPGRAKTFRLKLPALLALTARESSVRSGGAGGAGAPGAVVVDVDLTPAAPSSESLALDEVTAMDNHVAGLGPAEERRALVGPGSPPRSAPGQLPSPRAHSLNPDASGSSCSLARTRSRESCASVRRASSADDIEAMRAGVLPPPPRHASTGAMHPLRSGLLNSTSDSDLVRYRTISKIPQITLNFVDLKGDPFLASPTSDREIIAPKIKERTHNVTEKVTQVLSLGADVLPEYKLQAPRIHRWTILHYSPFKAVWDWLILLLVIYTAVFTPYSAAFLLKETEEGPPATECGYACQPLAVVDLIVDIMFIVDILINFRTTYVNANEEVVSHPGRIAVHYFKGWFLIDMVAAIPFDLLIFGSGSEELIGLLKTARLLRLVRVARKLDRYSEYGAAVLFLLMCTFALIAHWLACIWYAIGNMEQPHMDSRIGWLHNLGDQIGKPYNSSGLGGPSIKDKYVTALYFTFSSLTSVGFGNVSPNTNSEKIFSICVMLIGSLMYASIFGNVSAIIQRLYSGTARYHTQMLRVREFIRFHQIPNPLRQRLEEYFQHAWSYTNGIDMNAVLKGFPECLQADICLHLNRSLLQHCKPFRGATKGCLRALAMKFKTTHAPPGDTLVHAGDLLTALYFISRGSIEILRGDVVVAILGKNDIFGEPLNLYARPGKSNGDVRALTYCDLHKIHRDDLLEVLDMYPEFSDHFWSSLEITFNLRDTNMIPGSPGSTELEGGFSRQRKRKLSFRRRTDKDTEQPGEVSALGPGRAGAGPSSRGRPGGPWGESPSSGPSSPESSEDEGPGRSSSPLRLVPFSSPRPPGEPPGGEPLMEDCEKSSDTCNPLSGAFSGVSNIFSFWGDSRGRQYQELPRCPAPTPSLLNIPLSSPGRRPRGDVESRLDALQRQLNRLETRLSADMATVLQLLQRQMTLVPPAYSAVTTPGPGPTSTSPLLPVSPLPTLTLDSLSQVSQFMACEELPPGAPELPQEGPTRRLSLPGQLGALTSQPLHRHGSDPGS
row,SMILES,"hERG current change (%, negative = inhibition) at 1uM [%]"
1,O=C(Nc1ccnn1C1CCN(C2CCCC2)CC1)c1ccccc1Cl,6.27
2,COC(C(=O)Nc1ccc(S(=O)(=O)Nc2ccc(C)c(C)c2)cc1)c1ccccc1 (stereo not drawn),1.3
3,O=C(c1cn(-c2ccccc2)nc1-c1cccs1)N1CCOCC1,4.92
4,Br.O=C(CN1C2=NCCN2c2ccccc21)c1ccc(Br)s1,-0.685
5,CSc1ccccc1NS(=O)(=O)c1cccc2nonc12,7.17
6,Cc1c(C(=O)N2CCN(CCc3ccccn3)CC2)oc2ccc(Cl)cc12,-84.6
7,CC(C)N(C)NC(=S)Nc1ccccc1,8.22
8,COc1ccc(C[C@H]2CN3C(=NC[C@@H]3Cc3ccc(O)cc3)N2CCNC(=O)c2ccc(C)c(Br)c2)cc1,-18.4
9,Br.CC(C)(C)C(=O)CN1C2=NCCN2c2ccccc21,2.72
10,O=C1C2CCCN2C(=O)N1CCCCN1CCN(c2ccc(F)cc2)CC1 (stereo not drawn),-10
11,O=C(NCc1ccco1)C1CCN(c2ccc(S(=O)(=O)N3CCOCC3)cc2[N+](=O)[O-])CC1,-51.5
12,CCOc1ccc(NC(=O)CN2CCN(CC(=O)Nc3ccc(C(=O)OC)cc3)CC2)cc1,-48
13,CN(CCNC(=O)c1ccc(CS(=O)(=O)c2ccc(Br)cc2)o1)CCc1ccccc1,-42
14,CCN(CC(=O)Nc1c(F)cccc1F)C(=O)c1ccc(C#N)cc1,8.99
15,OCc1ncccc1O,8.62
16,O=C(CN1CCN(C(=O)c2ccco2)CC1)Nc1cc(Cl)ccc1Cl,-8.91
17,CN1CCN(CCOCCOc2ccc(Br)cc2Cl)CC1.O=C(O)C(=O)O,10.1
18,O=C(Nc1nnc(-c2ccccc2)s1)c1ccccc1F,13.3
19,CC(C)(C)OC(=O)NCCCCCc1nnc(SCC(=O)Nc2cccc(Cl)c2)o1,-1.82
20,COc1ccc(OCCC(=O)c2ccc(OC)cc2)cc1,4.68
21,COc1ccccc1NC(=O)CN1CCN(CC(=O)Nc2ccc(C)c(F)c2)CC1,-49.1
22,COC(=O)c1cc(Cl)cc(Cl)c1OS(=O)(=O)N(C)C,1.43
23,CCCn1c(N2CCN(C(=O)/C=C/C(=O)O)CC2)nc2ccccc21,14.7
24,CC(C)(C)C(=O)Nc1scc(-c2ccc(-c3ccccc3)cc2)c1C(=O)O,21.8

row,SMILES,"hERG current change (%, negative = inhibition) at 1uM [%]"
1,COc1ccc(N2CCN(CC(O)COC(c3ccc(F)cc3)c3ccc(F)cc3)CC2)cc1.O=C(O)C(=O)O (stereo not drawn),-74
2,CCCOc1ccc(N2CC(C(=O)Nc3ccccc3C(=O)NC)CC2=O)cc1 (stereo not drawn),-56.5
3,COc1cccc(CC2(CO)CCCN(Cc3c(C)cc(C)cc3-n3cccn3)C2)c1 (stereo not drawn),-93.1
4,Fc1ccc(-c2n[nH]c(=S)c3ccccc23)cc1,9.98
5,CCC1CCCCN1Cc1nc(Cc2ccccc2Cl)no1 (stereo not drawn),4.88
6,c1cc2c(cc1C1CCCCC1)c1c3n2CCN=C3CCC1,11.4
7,COc1ccc(CN2CCC(C(=O)N(C)CCc3ccc(OC)c(OC)c3)CC2)c(OC)c1.O=C(O)C(=O)O,-18
8,COc1ccc2c(ccc[n+]2CC(=O)c2ccc(C)cc2)c1.[Br-],8.14
9,Cc1ccccc1C(=O)c1cccn1CC(=O)NCCCN1CCc2ccccc2C1,-70
10,CCOC(=O)C1CCCN(Cc2nc(N)nc(Nc3ccc(Cl)cc3)n2)C1 (stereo not drawn),-71.6
11,Cc1cc(Cl)ccc1N(CC(=O)NCc1ccc2c(c1)OCO2)S(C)(=O)=O,3.99
12,Cc1ccc(-c2cc(C(=O)N3CCN(C(=O)c4ccco4)CC3)[nH]n2)cc1C,14.4
13,Cc1ccc(S(=O)(=O)N2CCN(CC(=O)NC3CCCc4ccccc43)CC2)cc1C.O=C(O)C(=O)O (stereo not drawn),1.77
14,CCCCN(CCCC)c1nc(-c2ccncc2)nc2ccccc12,12
15,Cc1csc(NC(=O)CCCc2cccs2)n1,1.69
16,COc1cc(OC)cc(C(C)=O)c1,14.7
17,CCOc1ccc(NC(=O)CN2CCN(S(=O)(=O)c3ccc(Cl)cc3)CC2)cc1,10.8
18,Cc1cc(N2CCCC2)ccc1C=C(C#N)C#N,1.28
19,CCCNc1c(NS(=O)(=O)c2ccc(OC)c(OC)c2)c(=O)oc2ccccc12,-77.2
20,OC1(Cc2cc(-c3ccccc3)no2)CCN(CCCc2ccccc2)CC1,-55.5
21,COCCCN1C(=O)C(=O)/C(=C(/O)c2ccc(S(=O)(=O)N3CCCCC3)cc2)C1c1cccc(OC)c1 (stereo not drawn),2.22
22,O=C(CN1CCN(c2ccc(Cl)cc2)CC1)c1ccc2c(c1)OCO2,1.86
23,O=C1c2ccccc2C(O)(c2ccccc2)N1C1CC1 (stereo not drawn),-8.45
24,O=C(CSc1nc(C2CC2)n(-c2ccccc2)n1)NCc1ccco1,-3.27
